Screen size: about 310,000 compounds; about 14,000 (4.5%) showed an effect of 50% or more. Effects have a minus sign here. The full list was thinned out, with strong results kept by preference.
biological target: human ether-à-go-go-related gene (hERG) potassium channel (human, UniProt Q12809); experiment: primary screen, population patch clamp on CHO cells stably expressing hERG; higher = less effect of the substance
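Note: peak tail current of the secondary pulse compared with the same well before compound.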

human ether-à-go-go-related gene (hERG) potassium channel, sequence (Q12809 whole entry, looked up): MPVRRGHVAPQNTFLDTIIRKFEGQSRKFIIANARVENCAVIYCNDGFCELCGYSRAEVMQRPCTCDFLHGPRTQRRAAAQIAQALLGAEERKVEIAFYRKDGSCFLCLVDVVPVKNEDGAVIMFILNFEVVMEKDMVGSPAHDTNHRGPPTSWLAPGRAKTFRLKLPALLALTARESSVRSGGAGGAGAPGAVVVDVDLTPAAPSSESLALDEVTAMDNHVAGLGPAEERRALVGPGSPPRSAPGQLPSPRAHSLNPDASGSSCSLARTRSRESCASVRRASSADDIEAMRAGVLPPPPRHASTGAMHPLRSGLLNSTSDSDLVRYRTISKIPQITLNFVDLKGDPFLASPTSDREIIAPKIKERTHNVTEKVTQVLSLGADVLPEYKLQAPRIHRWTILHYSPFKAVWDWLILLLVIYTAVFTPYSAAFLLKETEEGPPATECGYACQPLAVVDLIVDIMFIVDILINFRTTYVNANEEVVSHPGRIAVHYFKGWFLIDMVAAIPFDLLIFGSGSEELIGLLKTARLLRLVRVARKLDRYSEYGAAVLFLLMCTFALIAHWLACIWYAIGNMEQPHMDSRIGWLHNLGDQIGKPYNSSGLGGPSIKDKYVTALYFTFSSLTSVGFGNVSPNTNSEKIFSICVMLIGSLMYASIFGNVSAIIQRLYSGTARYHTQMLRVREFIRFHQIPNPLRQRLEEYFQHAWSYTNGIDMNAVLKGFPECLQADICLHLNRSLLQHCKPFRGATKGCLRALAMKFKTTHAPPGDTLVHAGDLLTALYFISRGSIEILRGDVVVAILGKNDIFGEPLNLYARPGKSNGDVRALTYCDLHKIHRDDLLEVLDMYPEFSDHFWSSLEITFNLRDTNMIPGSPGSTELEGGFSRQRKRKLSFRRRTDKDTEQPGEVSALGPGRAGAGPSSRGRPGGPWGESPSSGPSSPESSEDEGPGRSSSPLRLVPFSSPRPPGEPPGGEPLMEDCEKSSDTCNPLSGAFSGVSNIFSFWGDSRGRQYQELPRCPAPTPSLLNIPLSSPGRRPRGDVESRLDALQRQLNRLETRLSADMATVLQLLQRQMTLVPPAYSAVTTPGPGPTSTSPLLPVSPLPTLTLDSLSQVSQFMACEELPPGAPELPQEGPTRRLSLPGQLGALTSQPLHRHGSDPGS

Compound	hERG current change (%, negative = inhibition) at 10uM [%]
CCc1cc2c(=O)n(Cc3ccco3)c(SCC(=O)NCC3CCCO3)nc2s1 (centres unmarked)	-70.2
CCc1nc(C)c(C(=O)N2CCCC(C(=O)Nc3cccc(-c4cccc(C)c4)c3)C2)o1 (centres unmarked)	-42.5
Cc1ccc(C2=Nc3cccnc3C(c3ccccc3)=NN2)cc1	0.802
Cc1ccc(C(=O)C(C)OC(=O)CCN=C2NS(=O)(=O)c3ccccc32)cc1 (centres unmarked)	6.4
COCCNC(=O)C1CC(=O)N(c2ccc(F)c(Cl)c2)C1 (centres unmarked)	-2.89
Cc1cc(OCc2cc(C(=O)NC3CCC3)no2)cc(C)c1Cl	3.82
O=C(CSc1nc2c(sc3ccccc32)c(=O)n1Cc1ccco1)NCC1CCCO1 (centres unmarked)	-13.9
O=C(CSCc1ccccc1)Nc1ccc(F)c(F)c1	-3.2
O=[N+]([O-])c1cccc(-c2ccc(C(=S)N3CCN(c4ccc(F)cc4)CC3)o2)c1	2.61
CCn1c(N2CCN(C(=O)NC3CCCCC3)CC2)nc2ccccc21	-32.5
Cc1[nH]c(=O)[nH]c1C(=O)CCCCC(=O)O	-57.7
Cc1ncc(S(=O)(=O)C(C)(C)C)c(N)n1	2.37
COc1ccc(CNC(=O)c2cc3c(=O)n4ccccc4nc3n(Cc3cccnc3)c2=N)cc1	-58.6
COc1ccc(N2CCN(CCCNC(=O)CC3Oc4ccc(C)cc4NC3=O)CC2)cc1 (centres unmarked)	-55.5
CCOc1ccc(N2C(=O)C3ON(c4ccccc4)C(c4cccs4)C3C2=O)cc1 (centres unmarked)	7.35
O=C(O)CCSc1nc2ccccc2n1Cc1ccccc1	24.1
COc1ccc2[nH]cc(CCCN3C(=O)c4ccccc4C3=O)c2c1	-4.87
CC(=O)N(CC(=O)O)c1ccccc1C(=O)O	12
COC(=O)COc1ccc2c(-c3ccc(OC)cc3)cc(=O)oc2c1	-39.2
Cc1nn(-c2ccccc2)c(N2CCCC2)c1C=O	2.49
COc1ccc(C)cc1Nc1n[n+](-c2ccccc2)c(-c2c(OC)ccc3ccccc23)s1.[Cl-]	-53.8
CCN(CC)c1ccc(C2C(C(=O)OCCOC(C)C)=C(C)NC3=C2C(=O)CCC3)cc1 (centres unmarked)	-12.3

Compound	hERG current change (%, negative = inhibition) at 10uM [%]
COc1ccc(CNC(=O)CCCNS(=O)(=O)c2cccc3nonc23)cc1	-1.27
CC(=O)Nc1ccc(S(=O)(=O)N(C)CC(=O)OCC(=O)Nc2ccc3c(c2)OCO3)cc1	9.31
COc1ccc(NC(=O)N(CCc2ccccc2)Cc2cc3c(C)cc(C)cc3[nH]c2=O)cc1	14
Cc1c(N/C(=N/S(=O)(=O)c2ccc(Cl)cc2)c2ccccc2)c(=O)n(-c2ccccc2)n1C	-20.6
COC(=O)Cn1c(=O)c(C(=O)CCl)c(N)n(Cc2ccccc2)c1=O	-0.133
COc1cccc(/C=C2/Sc3ccc(C(=O)NCCN4CCCC4)cc3NC2=O)c1	-39.1
O=c1[nH]nc(Cc2ccccc2)c2ccccc12	4.16
CCOC(=O)N1CCN(c2nc(=S)n(-c3ccccc3)c(C)c2C(C)=O)CC1	-2.56
CCCC(=O)N(CCN1CCOCC1)c1nc2c(OCC)cccc2s1.Cl	9.08
CN1CCN(c2ccc(NC(=O)c3ccc(-c4ccccc4F)o3)cc2)CC1	-70
COc1ccc(CN2C(=O)c3cccnc3C2=O)cc1S(=O)(=O)N(C)Cc1ccco1	-13.3
N#CCCN(C(=O)COC(=O)c1ccc2c(c1)NC(=O)CS2)c1ccc2c(c1)OCCO2	-22.8
C=CCNc1nc(NCCN2CCOCC2)nc(OC)n1	-4.89
Cc1sc(NC(=O)CN(Cc2ccccc2)C(=O)C(C)C)c(C(N)=O)c1C	-0.293
O=C(N/N=C/c1cccnc1)c1ccccc1Cl	14.2
COc1ccc(OC)c(CNCc2ccc3c(c2)OCO3)c1.O=C(O)C(=O)O	-4.43
O=[N+]([O-])c1cccc(-c2ccc(C(=S)N3CCN(c4ccccc4)CC3)o2)c1	27.7
Cn1c(=O)cc(OCCCC(=O)NCc2ccc(F)cc2Cl)c2ccccc21	-15.1
C=CCOc1ccc(CN(C)CC(O)COc2cccc3ccccc23)cc1 (centres unmarked)	-23.2
O=C(CN1CCN(C/C=C/c2ccccc2)CC1)NCc1ccc(Cl)cc1	-78
Fc1cccc(-c2cc3nc4c(c(N5CCOCC5)n3n2)CCCC4)c1	-24.1
Cc1ccccc1NC1=CC(=O)CC(C)(C)C1	-0.789

Compound	hERG current change (%, negative = inhibition) at 10uM [%]
COc1cccc(C2=NOC(C(=O)NCc3cccnc3)C2)c1 (centres unmarked)	35.6
O=C(COc1ccccc1)Nc1nc(-c2cccs2)cs1	5.72
O=C(Nc1ccc(S(=O)(=O)NCC2CCCO2)cc1)c1ccccc1 (centres unmarked)	2.19
Fc1ccc(CSc2ccc3nnc(-c4ccccn4)n3n2)cc1	-87.6
NC(=O)C1CCCN(C(=O)c2ccc(Cl)cc2)C1 (centres unmarked)	6.59
CCOC(=O)N1CCN(C(=O)/C=C/c2ccc([N+](=O)[O-])cc2)CC1	-70.6
N#CCCSCc1ccc(OCC(=O)O)cc1	-1.48
Cc1ccc(/C=C2\SC(N3CCCC3)=NC2=O)cc1	-22.4
c1cncc(-c2cn(C[C@H]3CC[C@@H]([C@@H]4CC[C@H](Cn5cc(-c6cccnc6)nn5)O4)O3)nn2)c1	-58.5
COc1ccc([N+](=O)[O-])cc1NC1CCN(C(=O)c2cccs2)CC1	-85.7
COC(=O)c1ccc(OCC(O)CN2CCN(CC(O)COc3ccc(C(=O)OC)cc3)CC2)cc1 (centres unmarked)	-72.9
O=C(C1=C[C@H](c2coc3ccccc3c2=O)C[C@H](OCCCCO)O1)N1CCOCC1	-16
CCOC(=O)C1=NN(C(=O)c2cccc(Br)c2)C(O)(C(C)(C)C)C1 (centres unmarked)	-57.6
Nc1cc(=O)[nH]c(N)n1	15.9
Cc1ccc(-c2nn3c(C)nnc3s2)cc1NCc1c(F)cccc1Cl	2.39
COCCn1c(SCC(=O)N2CCCC2)nc2c([nH]c3ccccc32)c1=O	-61.3
CC(=O)Nc1ccc(S(=O)(=O)N2CCN(c3nc(NC4CCCC4)c4ccccc4n3)CC2)cc1	-75.8
O=S(=O)(Nc1cccc2cn[nH]c12)c1ccc(F)cc1	-5.83
COc1ccc(-c2csc3nc(-c4ccccc4F)oc(=O)c23)cc1OC	-3.61
CC(=O)Nc1cc2c(cc1Br)OCCO2	21.5
NS(=O)(=O)c1ccc(CCNC(=O)c2ccc(-c3ccccc3)cc2)cc1	9.92
C=CCn1c(O)c(C(C)=NC2CCN(Cc3ccccc3)CC2)c(=O)[nH]c1=O	-55.7

Compound	hERG current change (%, negative = inhibition) at 10uM [%]
CN(Cc1cccs1)C(=O)CCCc1c[nH]c2ccccc12	-1.49
COc1ccc(CCC(C)N2CCOCC2)cc1 (centres unmarked)	2.71
O=C(c1cccs1)N1CCN(c2ccc(F)cc2)CC1	-9.63
Cc1cccc(OCC(=O)Nc2ccc3c(C)cc(=O)oc3c2)c1	1.59
CC(=O)N1c2ccc(S(=O)(=O)N3CCCC3C(=O)NCc3ccc(Cl)cc3)cc2CC1C (centres unmarked)	-62.9
CCN1CCN(CC(O)COC(C)C)CC1.Cl (centres unmarked)	2.08
CCOC(=O)c1[nH]ncc1CN1CCCC(C(=O)c2cc(Cl)ccc2OC)C1 (centres unmarked)	-71.1
Cc1ccc(Cn2c(NS(=O)(=O)c3ccccc3)nc3ccccc32)cc1	21.3
Cc1ccc(S(=O)(=O)c2cc3c(=O)n4cccc(C)c4nc3n(CC3CCCO3)c2=N)cc1C (centres unmarked)	2.35
Cc1c(C(=O)OCC(=O)N(C)Cc2ccccc2)oc2ccccc12	-29.4
CCCCC(CC)CNC(=O)c1cccs1 (centres unmarked)	8.33
COc1ccc(C(=O)N2CCN(C(=O)Cc3ccccc3)CC2)cc1.O=C(O)C(=O)O	0.269
c1ccc2c(c1)[nH]c1c(N3CCCC3)ncnc12	-15.2
C/C(=C/c1ccccc1)C(=O)N1CCN(c2ccccc2)CC1	-16.2
COC(=O)CSc1nccc(C)n1	14.6
Cc1cccn2c(=O)c(/C=C(\C#N)C(=O)NCc3ccco3)c(N3CCCCC3)nc12	-37.8
C=CCc1cc(Cl)ccc1OCCOCCN(C)C.O=C(O)C(=O)O	-51.5
Cc1cc(C)nc(SCCCNCc2ccccc2)n1.Cl	-3.19
CCN1CCN(C(CNS(=O)(=O)c2ccc(OC)cc2)c2cccnc2)CC1 (centres unmarked)	-45.4
COc1ccccc1CNS(=O)(=O)c1ccc(C)cc1	7.04

From publication PMC4336329 (PLoS ONE, 2015)
